# Measured values reported in the supplement of paper PMC13094657.
# Where a name gives a salt, the structure may show the parent alone. ± gives the standard deviation of the averaged measurements.
# Key:
# MDA-MB-231 [1] = assay: cell viability relative to vehicle unstimulated control (fraction); higher = more viable cells; conditions: pre-treatment time: 18 h then 24 h IFNg/TNF
# MDA-MB-231 [2] = assay: kynurenine production, fold change vs DMSO IFNg/TNF control; higher = more kynurenine produced (less inhibition); conditions: pre-treatment time: 18 h then 24 h IFNg/TNF
# In short: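 After trichloroacetic acid and p-dimethylaminobenzaldehyde treatment, supernatants were read at 492 nm, with 0–100 μM standards. These came from MDA-MB-231 cells (7 × 10^4/well, 96-well plates) pre-treated 18 h with natural products in 0.1% DMSO and then exposed 24 h to IFNγ (1 U/ml) and TNF (6.25 ng/ml) at 37°C. Values for kynurenine production are fold changes over same-plate cytokine-stimulated vehicle wells, averaged over duplicate plates in the first screening round.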
# 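Wherever cell viability relative to vehicle unstimulated control is given: viability of the cells left after supernatant collection, read with Deep Blue dye added for 4 h, as absorbance at 570 nm minus 600 nm.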
SMILES,cell viability (MDA-MB-231 [1]),kynurenine production (MDA-MB-231 [2])
O=c1c(O)c(-c2ccc(O)c(O)c2)oc2cc(O)cc(O)c12 [Quercetin] (compound dose: 10 uM),0.974 ± 0.095,0.738 ± 0.2
CC(=O)O[C@@H]1C[C@H](O)[C@@]23CO[C@@H](O)[C@]1(C)[C@@H]2C[C@@H](O)[C@]1(C)[C@@H]3C(=O)[C@H](OC(C)=O)[C@@]2(C)[C@H](c3ccoc3)C[C@H]3O[C@]321 [Toosendanin] (compound dose: 10 uM),0.858 ± 0.056,0.206 ± 0.03
CC1(C)C[C@@H](O)[C@]2(C)CC[C@]3(C)C(=CC[C@@H]4[C@@]5(C)CC[C@H](O)[C@](C)(CO)[C@@H]5CC[C@]43C)[C@@H]2C1 [Soyasapogenol B] (compound dose: 10 uM),1.02 ± 0.018,0.744 ± 0.025
CSC(=O)OCC1=C[C@H](O)[C@H]2C(C(=O)O)=CO[C@@H](O[C@@H]3O[C@@H](CO)[C@@H](O)[C@@H](O)[C@H]3O)[C@H]12 [Paederosidic acid] (compound dose: 10 uM),1.14 ± 0.012,1.07 ± 0.07
C[C@@H]1O[C@@H](OC[C@H]2O[C@@H](Oc3c(-c4ccc(O)c(O)c4)oc4cc(O)cc(O)c4c3=O)[C@H](O)[C@@H](O)[C@@H]2O)[C@H](O)[C@H](O)[C@H]1O [Rutin] (compound dose: 10 uM),0.867,0.755 ± 0.058
CC1=CCC(C(C)C)=CC1 [γ-Terpinene] (compound dose: 10 uM),1.07 ± 0.036,0.75 ± 0.53
COc1ccc2c(c1O)-c1c(O)c(OC)cc3c1[C@H](C2)[N+](C)(C)CC3 [Magnoflorine] (compound dose: 10 uM),0.966 ± 0.05,0.937 ± 0.057
O=c1cc(-c2ccc(O)c(O)c2)oc2c([C@@H]3O[C@H](CO)[C@@H](O)[C@H](O)[C@H]3O)c(O)cc(O)c12 [Orientin] (compound dose: 10 uM),0.922 ± 0.069,0.918 ± 0.1
CC(C)=CCC[C@@](C)(O)[C@H]1CC[C@]2(C)[C@@H]1[C@H](O)C[C@@H]1[C@@]3(C)C[C@@H](O)[C@H](O[C@@H]4O[C@H](CO)[C@@H](O)[C@H](O)[C@H]4O[C@@H]4O[C@H](CO)[C@@H](O)[C@H](O)[C@H]4O)C(C)(C)[C@@H]3CC[C@]12C [Gypenoside LI] (compound dose: 10 uM),0.936 ± 0.084,0.724 ± 0.1
C[C@@H]1CC[C@]2(C(=O)O)CC[C@]3(C)C(=CC[C@@H]4[C@@]5(C)C[C@@H](O)[C@@H](O)C(C)(C)[C@@H]5CC[C@]43C)[C@@H]2[C@]1(C)O [Euscaphic acid] (compound dose: 10 uM),0.933 ± 0.02,0.804 ± 0.15
COc1c2cc3c(c1OC)CCN(C)[C@@H]3Cc1ccc(cc1)Oc1cc3c(c(OC)c1OC)CCN(C)[C@@H]3Cc1ccc(cc1)O2 [Cycleanine] (compound dose: 10 uM),0.118 ± 0.0024,0.198 ± 0.023
CC1=C2[C@@H](OC1=O)[C@H](O)[C@]13[C@H]4C[C@@H](C(C)(C)C)[C@]15[C@@H](OC(=O)[C@@H]5O)O[C@@]23C(=O)O4 [Ginkgolide K] (compound dose: 10 uM),0.996 ± 0.15,0.988 ± 0.29
C=C1C(=O)O[C@@H]2C[C@@]3(C)CCC[C@H](C)C3=C[C@H]12 [Alantolactone] (compound dose: 10 uM),0.909 ± 0.023,0.0823 ± 0.017
C[C@@H]1O[C@@H](O[C@H]2[C@H](OC(=O)[C@]34CCC(C)(C)C[C@H]3C3=CC[C@@H]5[C@@]6(C)C[C@H](O)[C@H](O[C@@H]7O[C@H](CO)[C@@H](O)[C@H](O)[C@H]7O)[C@](C)(CO)[C@@H]6CC[C@@]5(C)[C@]3(C)CC4)O[C@H](CO)[C@@H](O[C@@H]3OC[C@@H](O)[C@H](O)[C@H]3O)[C@@H]2O[C@@H]2OC[C@](O)(CO)[C@H]2O)[C@H](O)[C@H](O)[C@H]1O [Polygalasaponin V] (compound dose: 10 uM),0.992 ± 0.027,0.803 ± 0.068
C=C1C(=O)O[C@H]2[C@H]1CC/C(C)=C/CC[C@@]1(C)O[C@@H]21 [Parthenolide] (compound dose: 10 uM),0.933 ± 0.034,0.309 ± 0.064
C=C1CCC[C@]2(C)C[C@]3(O)OC(=O)C(C)=C3C[C@@H]12 [Atractylenolide III] (compound dose: 10 uM),1.015 ± 0.0091,0.763 ± 0.15
C[C@@H]1O[C@@H](OC[C@H]2O[C@@H](Oc3c(-c4ccc(O)cc4)oc4cc(O)cc(O)c4c3=O)[C@H](O)[C@@H](O)[C@@H]2O)[C@H](O)[C@H](O)[C@H]1O [Kaempferol 3-rutinoside] (compound dose: 10 uM),1.1 ± 0.14,0.955 ± 0.049
COC(=O)C1=CC[C@@]23CC[C@@H]([C@@](C)(/C=C/C=C(\C)C(=O)O)OC2=O)[C@@]3(OC(C)=O)CC1 [Pseudolaric Acid B] (compound dose: 10 uM),0.898 ± 0.035,0.62 ± 0.24

SMILES,cell viability (MDA-MB-231 [1]),kynurenine production (MDA-MB-231 [2])
CC(=O)O[C@H]1C(=O)[C@@]2(C)[C@H]([C@H](OC(=O)c3ccccc3)[C@]3(O)C[C@H](OC(=O)[C@H](O)[C@@H](NC(=O)c4ccccc4)c4ccccc4)C(C)=C1C3(C)C)[C@]1(OC(C)=O)CO[C@@H]1C[C@@H]2O [Paclitaxel] (compound dose: 10 uM),0.827 ± 0.035,0.317 ± 0.017
CC(C)=C/C=C1\O[C@@H]2CC(C)=CC(=O)[C@@H]2[C@]1(C)O [Bisabolangelone] (compound dose: 10 uM),0.907 ± 0.0022,0.711 ± 0.12
CC12CCC(CC1=O)C2(C)C (stereo not drawn) [(+)-Camphor] (compound dose: 10 uM),1 ± 0.016,0.98 ± 0.25
C[C@@]12CCc3occc3[C@H]1CC[C@@]13C[C@@H](CC[C@H]12)[C@@](O)(CO)C3 [Cafestol] (compound dose: 10 uM),1.03 ± 0.067,0.75 ± 0.4
C=C1C=CC(C(C)C)CC1 (stereo not drawn) [β-Phellandrene] (compound dose: 10 uM),0.99 ± 0.038,0.832 ± 0.18
CC(=O)O[C@@H](C[C@@H](C)C1=C2C[C@H](O)[C@H]3[C@@]4(C)CCC(=O)C(C)(C)[C@@H]4CC[C@]3(C)[C@@]2(C)CC1=O)[C@H]1OC1(C)C [Alisol C 23-acetate] (compound dose: 10 uM),0.975 ± 0.008,0.989 ± 0.024
C[C@@H]1O[C@@H](O[C@H]2[C@H](O[C@H]3CC[C@@]4(C)[C@@H](CC[C@]5(C)[C@@H]4CC=C4[C@@H]6CC(C)(C)CC[C@]6(C(=O)O)CC[C@]45C)[C@]3(C)CO)OC[C@H](O)[C@@H]2O)[C@H](O)[C@H](O)[C@H]1O [alpha-Hederin] (compound dose: 10 uM),0.932 ± 0.067,0.875 ± 0.14
CC(=O)O[C@H]1CC(=O)OC(C)(C)[C@@H]2CC(=O)[C@]3(C)[C@H](CC[C@@]4(C)[C@@H](c5ccoc5)OC(=O)[C@H]5O[C@]543)[C@@]12C [Nomilin] (compound dose: 10 uM),1.03 ± 0.023,0.942 ± 0.087
CC(=O)OCC1=CO[C@@H](OC(=O)CC(C)C)[C@H]2C1=C[C@H](OC(=O)CC(C)(C)OC(C)=O)[C@]21CO1 [Acevaltrate] (compound dose: 10 uM),0.474 ± 0.047,0.171 ± 0.011
C=C1[C@H](OC(=O)C(C)C)[C@@H](O)[C@@H](OC(C)=O)C(C)(C)/C=C/[C@H](C)[C@H](OC(C)=O)[C@@]2(O)C[C@@](C)(OC(C)=O)[C@H](OC(=O)c3ccccc3)[C@@H]2[C@H]1OC(C)=O [Jatrophane 4] (compound dose: 10 uM),1.1 ± 0.017,0.7528 ± 0.0061
COC(=O)C1=CO[C@@H](O[C@@H]2O[C@H](CO)[C@@H](O)[C@H](O)[C@H]2O)[C@@H]2[C@@H](C)[C@@H](O)C[C@H]12 [Loganin] (compound dose: 10 uM),1.05 ± 0.041,1.02 ± 0.18
C=C(C)[C@@H]1CC=C(CO)CC1 [Perillyl alcohol] (compound dose: 10 uM),1.036 ± 0.0039,0.905 ± 0.13
CC(C)=CCC[C@@H](C(=O)O)[C@H]1CC[C@@]2(C)C3=CC[C@H]4C(C)(C)[C@@H](O)CC[C@]4(C)C3=CC[C@]12C [3-Dehydrotrametenolic acid] (compound dose: 10 uM),1.01 ± 0.045,0.83 ± 0.085
COC(=O)[C@]1(C)CC[C@]2(C(=O)O[C@@H]3O[C@H](CO)[C@@H](O)[C@H](O)[C@H]3O)CC[C@]3(C)C(=CC[C@@H]4[C@@]5(C)C[C@H](O)[C@H](O[C@@H]6OC[C@@H](O[C@@H]7O[C@H](CO)[C@@H](O)[C@H](O)[C@H]7O)[C@H](O)[C@H]6O)[C@@](C)(CO)C5CC[C@]43C)[C@H]2C1 (some centres not stated) [Esculentoside H] (compound dose: 10 uM),0.984 ± 0.043,0.825 ± 0.099
C[C@H](CCC(=O)NCC(=O)O)[C@H]1CC[C@H]2[C@@H]3[C@H](O)C[C@@H]4C[C@H](O)CC[C@]4(C)[C@H]3CC[C@]12C [Glycochenodeoxycholic acid (sodium salt)] (compound dose: 10 uM),0.956 ± 0.082,0.955 ± 0.14
CC(C)=C[C@H]1C[C@](C)(O)[C@H]2[C@H]3CC[C@@H]4[C@@]5(C)CC[C@H](O[C@@H]6O[C@H](CO)[C@@H](O)[C@H](O[C@@H]7O[C@H](CO)[C@@H](O)[C@H](O)[C@H]7O)[C@H]6O[C@@H]6O[C@@H](CO)[C@H](O)[C@H]6O)C(C)(C)[C@@H]5CC[C@@]4(C)[C@@]34CO[C@@]2(C4)O1 [Bacoside A3] (compound dose: 10 uM),0.944 ± 0.034,0.672 ± 0.11
CC(=O)OC(CC12C3C(C(C)C)CCC1(C)C1CCC4(CCCC42)N3C1)C(=O)C1(C)COC2(C)CCC1O2 (configuration not stated) [Daphniphylline] (compound dose: 10 uM),1.01 ± 0.027,0.75 ± 0.079
C[C@@H]1O[C@@H](O[C@H]2[C@H](O[C@H]3CC[C@@]4(C)[C@@H](CC[C@]5(C)[C@@H]4CC=C4[C@@H]6CC(C)(C)CC[C@]6(C(=O)O[C@@H]6O[C@H](CO[C@@H]7O[C@H](CO)[C@@H](O)[C@H](O)[C@H]7O)[C@@H](O)[C@H](O)[C@H]6O)CC[C@]45C)[C@]3(C)CO)OC[C@H](O)[C@@H]2O)[C@H](O)[C@H](O[C@@H]2O[C@H](CO)[C@@H](O[C@@H]3O[C@H](CO)[C@@H](O)[C@H](O)[C@H]3O)[C@H](O)[C@H]2O)[C@H]1O [Macranthoidin B] (compound dose: 10 uM),0.9895 ± 0.0011,0.787 ± 0.18
